Rows were chosen to be rich in hits. Some 9.3% of all compounds tested hit in one or more screens of this group.
FLuc counter: qHTS profiling assay for firefly luciferase inhibitor/activator using purifed enzyme and Km concentrations of substrates (counterscreen for miR-21 project) | purified FLuc, Km substrates, luminescence inhibition | Potency, µM (titrated, usually from 57.5 µM), for the others: top-dose activity change, negative = inhibition, hits mostly inhibitors | actives 6.9% (n = 360,000);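 note: plate controls were vehicle for no effect and reference inhibitor for full effect; nearly all actives have a fitted effect of over 55% in size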
Target sequence (P08659 whole entry, looked up): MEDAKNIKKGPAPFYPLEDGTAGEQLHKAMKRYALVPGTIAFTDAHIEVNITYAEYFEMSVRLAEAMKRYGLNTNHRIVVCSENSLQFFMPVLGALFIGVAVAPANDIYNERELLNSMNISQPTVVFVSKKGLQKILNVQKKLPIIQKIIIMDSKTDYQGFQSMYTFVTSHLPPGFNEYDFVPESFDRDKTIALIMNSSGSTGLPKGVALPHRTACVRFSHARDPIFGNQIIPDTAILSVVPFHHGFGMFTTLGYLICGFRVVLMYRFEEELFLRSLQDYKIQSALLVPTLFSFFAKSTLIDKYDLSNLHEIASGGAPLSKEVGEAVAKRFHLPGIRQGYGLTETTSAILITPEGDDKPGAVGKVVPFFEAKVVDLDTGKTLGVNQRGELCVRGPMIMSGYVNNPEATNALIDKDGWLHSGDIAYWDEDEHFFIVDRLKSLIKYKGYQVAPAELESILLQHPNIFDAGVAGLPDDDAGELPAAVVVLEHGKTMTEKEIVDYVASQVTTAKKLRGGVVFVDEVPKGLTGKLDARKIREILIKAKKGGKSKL
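Purified P. pyralis luciferase (10nM final) with 10uM D-luciferin and 10uM ATP (Km levels) in 50mM Tris acetate pH 7.5, 10mM Mg acetate, 0.01% Tween-20, 0.05% BSA; qHTS 6-point titration, ~60 µM downward; luminescence read.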
Rab9 promoter act: qHTS Assay for Rab9 Promoter Activators; Huh7 Rab9 promoter-luciferase reporter, luminescence, 24 h; Potency, µM (top dose mostly 9.22 µM), without a hit: at the highest dose activation, negative = inhibition, usual class: activators; actives 2.8% (n = 320,000); AID 485297, 2010; note: % of control where 0% means no effect; nearly all actives have a fitted effect of over 60% in size
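Cell-based reporter: Huh7 stable for Rab9 promoter-driven luciferase, plated in reduced-serum medium with 10% FBS at 1500 cells/well, compound-treated 24 h at 37 °C, luminescence read after 10 min reagent.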
SMN2 splice up: qHTS Assay for Enhancers of SMN2 Splice Variant Expression; AID 1458, 2008; Potency, µM (highest dose often 46.1 µM), inactives show top-dose activity change, positive = activation, most hits filed as activators; actives 2.8% (n = 210,000); HEK293 SMN2-luciferase splicing reporter, luminescence, 30-36 h; note: % of control where 0% means no effect; nearly all actives have a fitted effect of over 55% in size
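HEK293 cells carry an SMN2 […]–luciferase reporter in which exon 7 inclusion puts luciferase in frame. Cells were plated 10-12 h before compound addition, then incubated 30-36 h at 37C. ONE-Glo luminescence was read; sodium butyrate at 4.5 mM final served as control.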
NPC1 promoter act: qHTS Assay for NPC1 Promoter Activators; Huh7 NPC1 promoter luciferase reporter, 24 h; Potency, µM (titrated, usually from 9.22 µM), without a hit: at the highest dose activation, most hits filed as activators; actives 2.4% (n = 320,000); note: % of control where 0% means no effect; nearly all actives have a fitted effect of over 60% in size
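Readout is luciferase luminescence, reflecting NPC1 promoter activation in stably transfected Huh7 cells after 24 h compound exposure at 37 °C in reduced-serum medium with 10% FBS.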
ELG1 genotoxic: qHTS screen for small molecules that induce genotoxicity in human embryonic kidney (HEK293T) cells expressing luciferase-tagged ELG1; HEK293T ELG1-luciferase reporter, luminescence, 16 h; Potency, µM (series often up to 46 µM), for the others: at the top dose activity change, positive = activation, actives largely listed as activators; actives 1.3% (n = 330,000); note: % of control where 0% means no effect; nearly all actives have a fitted effect of over 60% in size
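Quantitative HTS format in 1536-well plates. HEK293T ELG1-luciferase reporter cells receive test compound and are incubated 16 hr at 37 °C, 5% CO2; ONE-Glo added, 30 min room temperature, then luminescence read.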
ELG1 repair inh: qHTS screen for small molecules that inhibit ELG1-dependent DNA repair in human embryonic kidney (HEK293T) cells expressing luciferase-tagged ELG1 | actives 2.3% (n = 330,000) | Potency, µM (doses to about 46.1 µM), without a hit: top-dose activity change, negative = inhibition, usual class: inhibitors | AID 504467, 2011 | HEK293T ELG1-luciferase reporter, luminescence, 16 h; DNA damage induced by 5-fluorouridine; note: % is set by controls: 0 for no effect and ±100 for the full control effect; nearly all actives have a fitted effect of over 55% in size
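HEK293T cells expressing luciferase-tagged ELG1 (2,000/well) received 5-Fluorouridine plus compound or DMSO for 16 hr at 37 °C. Luciferase was read by ONE-Glo luminescence after 30 min at room temperature.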
Starred values were filed as active, the others as inactive; u = inconclusive; x = not tested or not shown; [ ] = remark or other dose. Calls come from the whole dose curve; as a rule, active = well fitted curve in the direction sought with a large enough effect; inconclusive = small, poorly fitted or top-dose-only effect, or another doubt; inactive = no such curve, though single readings can be large; an effect the other way counts as inactive or inconclusive. Potency is the fitted concentration of half-maximal effect.

SMILES	FLuc counter	Rab9 promoter act	SMN2 splice up	NPC1 promoter act	ELG1 genotoxic	ELG1 repair inh
CCN1c2ccccc2-c2nc(SCC(=O)Nc3cc(C)c(Cl)cc3OC)ncc2S1(=O)=O	-2%	x	x	x	x	x
c1cncc(-c2nc3ccccc3s2)c1	21µM*	u	x	u	u	u
COc1cc(C(=O)NCC(=O)N/N=C/c2cccnc2)cc(OC)c1OC	-1%	-5%	x	-5%	3%	2%
CCCN(CC(=O)Nc1ccccc1C)C(=O)C1CCN(c2ncnc3sc(C)c(C)c23)CC1	4%	-11%	x	-2%	-13%	9.2µM*
Fc1ccccc1/C=C1\CCCC2=C1NC(=S)NC2c1ccccc1F (configuration not stated)	-11%	-16%	-17%	-4%	-3%	u
COc1cccc(NS(=O)(=O)c2csc(C(N)=O)c2)c1	1%	-1%	x	0%	-9%	-9%
CCOC(=O)c1ccc(N2C(=O)c3n[nH]c(-c4ccco4)c3C2c2ccc([N+](=O)[O-])cc2)cc1 (configuration not stated)	4%	-8%	-21%	-15%	-18%	23µM*
Cc1ccccc1C(=O)NCCOc1ccccc1Cl	8.5µM*	0.56µM*	x	0.63µM*	5.8µM*	u
O=C(Nc1ccccc1F)C1CCCN(S(=O)(=O)c2ccccc2)C1 (configuration not stated)	0%	-4%	4%	0%	-2%	5%
COc1ccc(N=c2oc3cc(O)ccc3cc2C(=O)Nc2ccccn2)cc1OC	u	3%	-6%	3%	-1%	4.1µM*
CCOC(=O)c1cnc(-c2ccccc2)nc1-c1ccccc1	-15%	-3%	-33%	-2%	-12%	0%
Cc1ccc(C)c(N2CCN(C(=O)c3ccc(CS(=O)Cc4cccc(Cl)c4)o3)CC2)c1 (configuration not stated)	0%	-4%	x	-2%	-13%	-23%
CCOC(=O)c1[nH]c2ccc(F)cc2c1NC(=O)CN1CCc2cc(OC)c(OC)cc2C1	-1%	11%	-25%	1%	-16%	6.5µM*
COc1cc2c(C(=O)Nc3ccc4c(c3)OCO4)cn(CC(C)C)c(=O)c2cc1OC	-2%	-5%	9%	-3%	-7%	9.2µM*
CCCCOc1ccc(CSc2nnc(C)n2N)cc1[N+](=O)[O-]	7.6µM*	26%	x	20%	14%	u
COc1cc(OC)cc(C(=O)N2CCN(C(=O)COc3ccc4ccccc4c3)CC2)c1	5.4µM*	3%	-12%	9%	1%	u
Cc1cc(NS(=O)(=O)c2ccc(NC(=S)NC(=O)c3ccc(C(C)(C)C)cc3)cc2)no1	11µM*	1%	0%	-4%	2%	-19%
CCOC(=O)c1ccc(NC(=S)NCc2ccco2)cc1	u	17%	x	10%	-8%	u
CCOC(=O)c1c(N2C(=O)Nc3cc(Cl)c(Cl)cc3N2O)sc2c1CCCCC2	-1%	1%	3%	-5%	-10%	0%
O=C(/C=C/c1ccco1)N1CCCC(c2ccccc2)C1 (configuration not stated)	u	22%	-6%	-1%	4%	1%
OC(COc1ccc(OCc2ccccc2)cc1)CN1CCCCC1 (configuration not stated)	u	u	28%	30%	16µM*	u
Cc1cccc(C)c1NC(=O)C(NS(=O)(=O)c1ccc2c(c1)CCC(=O)N2)c1ccccc1 (configuration not stated)	6%	x	-1%	x	x	x
O=C(Nc1ccc(S(=O)(=O)N2CCOCC2)cc1)c1ccco1	5%	-7%	-8%	-3%	3%	3%
C=CCN(Cc1cc(OC)ccc1OC)C(=O)c1cc2ccc(OC)cc2[nH]1	u	-3%	x	0%	-9%	-21%
O=S(=O)(NCc1ccccc1)c1ccc(S(=O)(=O)N(Cc2ccccn2)C2CCCC2)cc1	1%	-5%	-30%	-7%	-9%	21µM*
SMILES	FLuc counter	Rab9 promoter act	SMN2 splice up	NPC1 promoter act	ELG1 genotoxic	ELG1 repair inh
C(=N/Nc1ccccn1)/c1cccnc1	x	x	1%[9.22 µM]	x	x	x
c1coc(-c2ccc3ncnc(NCc4cccs4)c3c2)c1	5%	-1%	x	4%	x	x
COc1cc(C)nc(N2CCCC(C(=O)NC3CCC(C)CC3)C2)n1 (configuration not stated)	11µM*	4µM*	u	3.2µM*	u	u
C=C1C[C@]23C[C@@]1(O)CC[C@H]2[C@@]12C=C[C@H](O)C(C)(C(=O)O1)[C@H]2[C@@H]3CC(=O)O	x	x	3%	x	x	x
CCN(CC)CC1CCCCN1CC(=O)N1c2ccccc2C(=O)Nc2cccnc21 (configuration not stated)	3%	-3%	0%	-3%	x	x
O=C(Cc1ccc(F)cc1)Nc1nnc(SCC(=O)N2CCCCC2)s1	0%	-8%	-9%	-4%	0%	-3%
C/C(=N\Nc1nc(N2CCOCC2)nc(N2CCOCC2)n1)c1cccc([N+](=O)[O-])c1	-7%	-3%	7%	-3%	-7%	u
COC(=O)c1ccccc1C(=O)N1CCCC(CCC(=O)NCc2ccc(F)c(F)c2)C1 (configuration not stated)	13µM*	u	x	24%	u	u
CCN(CC)CCN(C(=O)c1ccc2ncsc2c1)c1nc2cc3c(cc2s1)OCO3	9.5µM*	u	x	0.71µM*	2.9µM*	u
COc1ccc(-c2noc(-c3ccc(Cl)cc3[N+](=O)[O-])n2)cc1OC	4.3µM*	4µM*	25µM*	u	17%	u
Cc1[nH]c2ccccc2c1/C=N/Nc1ccccn1	24µM*	14%	2%	-7%	0%	2%
COc1ccc(N2CCN(Cc3nnnn3C3CCCCC3)CC2)cc1	-3%	-10%	-14%	-1%	-5%	-6%
O=C(COc1ccccc1)N1CCN(C(=O)c2ccc([N+](=O)[O-])cc2)CC1	9.5µM*	3.2µM*	x	4µM*	u	u
COc1ccc(NC(=O)Nc2nnc(N(CC(C)C)CC(C)C)s2)c(OC)c1	4%	x	x	x	x	x
Cc1cccc(OCC(=O)O/N=C(\N)Cc2cccs2)c1	-20%	0%	-20%	7%	-1%	-6%
CNC(=O)c1ccc(NC(=O)C2CCN(c3ncnc4sc(C)c(C)c34)CC2)cc1	1%	2%	x	7%	-21%	9.2µM*
O=C(/C=C/c1cccc([N+](=O)[O-])c1)OC1CCCCC1=O (configuration not stated)	-6%	10%	7%	-2%	5%	12%
CCOC(=O)c1c(C)oc2ccc(O)c(CN(C)C)c12	-3%	-1%	-5%	-5%	-19%	-16%
Cc1cccc(-c2c3c(=O)n(C)c(=O)n(C)c3cn2C(C)C)c1	1%	-7%	30%	1%	1%	-7%

Screening results: PubChem, National Center for Advancing Translational Sciences (NCATS)
